17 compounds from PubChem BioAssay (Tox21) can be followed below.

Results filed as inconclusive are left out. Calls of active or inactive are those of the source. The call rests on the fitted dose curve; in most records, active means well fitted curve in the direction sought with a large enough effect in the repeat runs; inconclusive means weak or mixed curves; inactive means no such curve, though single readings can be large; an effect the other way counts as inactive or inconclusive.

Assay [1] can be described thus: A CellTox Green Cytotoxicity Assay to monitor cytotoxicity in HepG2 cells - 0 hour (AID 1224882). Further: nearly all actives have a fitted effect of over 35% in size. Further: potency means the concentration at half of the fitted maximal effect. In short, it runs like this: (§1)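 Read-out is fluorescence of a cyanine dye excluded from live cells that stains DNA of dead HepG2 cells, with signal proportional to cytotoxicity. Plates were read at 0, 8, 16, 24, 32 and 40 h after compound addition.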
A short description of assay [2]: A CellTox Green Cytotoxicity Assay to monitor cytotoxicity in HepG2 cells - 32 hour (AID 1224883). Further: nearly all actives have a fitted effect of over 50% in size. Further: potency means the concentration at half of the fitted maximal effect. In short, it runs like this:
as §1

A short description of assay [3]: A CellTox Green Cytotoxicity Assay to monitor cytotoxicity in HEK293 cells - 8 hour (AID 1224884). Further: nearly all actives have a fitted effect of over 35% in size. Further: potency means the concentration at half of the fitted maximal effect. The method, boiled down: (§2)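 Nonlytic real-time cytotoxicity: HEK293 + CellTox Green reagent plated, 5 h preincubation, pintool compound addition (23 nL in DMSO), 37 C for 40 h, fluorescence measured at successive time points.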
Assay [4] is described as follows: qHTS RealTime-Glo MT Cell Viability Assay in HepG2 cells - 16 hour (AID 1224885). Further: nearly all actives have a fitted effect of over 50% in size. Further: potency means the concentration at half of the fitted maximal effect. The method, boiled down: (§3)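 Luminescence read-out: viable HepG2 cells reduce a prosubstrate to a NanoLuc substrate, giving a signal proportional to live cell number. Reads taken at 0, 8, 16, 24, 32 and 40 h of compound exposure at 37 C.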
For orientation: Quantitative high-throughput screening tests each substance at several concentrations.

The nature of assay [5]: A CellTox Green Cytotoxicity Assay to monitor cytotoxicity in HEK293 cells - 16 hour (AID 1224888). Further: nearly all actives have a fitted effect of over 35% in size. Further: potency means the concentration at half of the fitted maximal effect. The method, boiled down:
as §2

Assay [6] in a line: qHTS RealTime-Glo MT Cell Viability Assay in HepG2 cells - 0 hour (AID 1224889). Further: nearly all actives have a fitted effect of over 50% in size. The method, boiled down:
as §3

The nature of assay [7]: A CellTox Green Cytotoxicity Assay to monitor cytotoxicity in HepG2 cells - 8 hour (AID 1224890). Further: nearly all actives have a fitted effect of over 45% in size. Further: potency means the concentration at half of the fitted maximal effect. The method, boiled down:
as §1

Assay [8] in a line: qHTS RealTime-Glo MT Cell Viability Assay in HEK293 cells - 24 hour (AID 1224886). Further: nearly all actives have a fitted effect of over 50% in size. Further: potency means the concentration at half of the fitted maximal effect. The method, boiled down:
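Nonlytic real-time viability readout: viable cells convert prosubstrate to NanoLuc substrate, giving luminescence proportional to live cell number. HEK293, 600 cells/well, compound added after 5 h, continuous culture at 37 C.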

Assay [9] in a line: A CellTox Green Cytotoxicity Assay to monitor cytotoxicity in HEK293 cells - 32 hour (AID 1224881). Further: nearly all actives have a fitted effect of over 40% in size. Further: potency means the concentration at half of the fitted maximal effect. The method, boiled down: as §2
The nature of assay [10]: qHTS RealTime-Glo MT Cell Viability Assay in HEK293 cells - 8 hour (AID 1224887). Further: nearly all actives have a fitted effect of over 50% in size. Further: potency means the concentration at half of the fitted maximal effect. The method, boiled down:
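Cells were seeded together with NanoLuc luciferase and a prosubstrate that viable cells reduce to a luciferase substrate. After a 5 h incubation at 37 C/5% CO2, compounds were added and luminescence was measured repeatedly during 40 h of treatment.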

In the case of `Brc1cc2ccccc2c2ccccc12`, the Potency entry in assay [1], in assay [2], in assay [3], in [4], in [5] and in assay [6] was “inactive” in each case. For the same compound, in [7], the Potency result was “inactive”.
`CN(C(=O)CN(CCO)CC(=O)N(C)C(C)(C)Cc1ccccc1)C(C)(C)Cc1ccccc1`: the Potency entry in assay [1] is “inactive”. The Potency in assay [2] is 23.9 µM (active); in assay [8], 19 µM (active).
As to `Clc1ccc(Nc2nnc(Cc3ccncc3)c3ccccc23)cc1`, the Potency entry in assay [9], in [2], in assay [3], in assay [5], in assay [6] and in assay [7] was “inactive” in each case.
Regarding `O=c1c(O)c(-c2ccc(O)cc2)oc2cc(O)cc(O)c12`, the Potency result in assay [9], in assay [2], in assay [3], in [4], in [5] and in [6] was “inactive” each time. The Potency entry in assay [7] is “inactive”.
On to `O=c1cc(-c2ccccc2)oc2ccc3ccccc3c12`, for which the Potency result in [1], in assay [4], in assay [8], in assay [10] and in assay [6] was “inactive” each time. The Potency in assay [2] was 21.9 µM (active).
On to `O=c1cc(-c2ccccc2)oc2cc(O)cc(O)c12`, for which the Potency result in assay [9], in [3], in [5] and in [7] was “inactive” throughout.
`Cc1ccc(OC(=O)c2ccccc2O)cc1`: the Potency result in [1], in assay [2], in assay [3], in assay [4], in [8] and in assay [10] was “inactive” in each case. For the same compound, the Potency entry in assay [5], in assay [6] and in assay [7] was “inactive” throughout.
Consider `COc1ccccc1N1CCN(CCCCNC(=O)c2ccc(-c3ccc(C(C)=O)cc3)cc2)CC1`, for which the Potency entry in assay [1], in [3], in assay [4], in assay [5], in assay [6] and in assay [7] was “inactive” throughout. In addition, the Potency in [8] was 1.69 µM (active).
Turning to `CCCC(C(=O)OCCN(CC)CC)(c1ccccc1)c1ccccc1`, the Potency entry in [1], in assay [3], in [5], in [6] and in [7] was “inactive” in each case. Besides, in assay [8], the Potency is 21.3 µM (active).
Turning to `C=Cc1ccc(S(=O)(=O)O)cc1`, the results for the Potency in assay [1], in assay [2] and in assay [7] were 49 µM (active), 54.9 µM (active) and 54.9 µM (active), respectively. Moreover, the Potency entry in [4], in assay [8], in assay [10] and in assay [6] was “inactive” throughout.
In the case of `COC(=O)[C@H]1[C@H]2C[C@@H]3c4[nH]c5cc(OC)ccc5c4CCN3C[C@H]2C[C@@H](OC(=O)/C=C/c2ccc(O)c(OC)c2)[C@@H]1OC`, the Potency is 19 µM (active) in assay [9]; 23.9 µM (active) in assay [2]; 19 µM (active) in [3]; 16.9 µM (active) in assay [5]; 26.8 µM (active) in [7]. Also, the Potency result in assay [4] is “inactive”.
For the compound `Oc1cc2c(cc1O)[C@H]1c3ccc(O)c(O)c3OC[C@@]1(O)C2`, the Potency entry in [1], in assay [8], in assay [6] and in assay [7] was “inactive” throughout. The Potency was 44.2 µM (active) in assay [4], 22.2 µM (active) in [10] and 49.6 µM (active) in assay [5].
For `c1cc(N(CC2CO2)CC2CO2)ccc1Cc1ccc(N(CC2CO2)CC2CO2)cc1` (stereo not drawn), the Potency entry in [1], in assay [3], in assay [5], in assay [6] and in assay [7] was “inactive” throughout. For the same compound, in assay [8], the Potency was 43.6 µM (active).
With `COC(=O)c1nc(Cl)c(Cl)nc1N`, the Potency was 19 µM (active) in assay [9], 9.52 µM (active) in assay [8] and 6.74 µM (active) in assay [10]. In addition, the Potency result in assay [3] and in [6] was “inactive” in each case.
For `C[C@@H](O[C@H]1OCCN(Cc2n[nH]c(=O)[nH]2)[C@H]1c1ccc(F)cc1)c1cc(C(F)(F)F)cc(C(F)(F)F)c1`, the Potency result in assay [1], in assay [3], in [5] and in assay [6] was “inactive” in each case. Besides, the Potency in assay [2] was 16.9 µM (active); in [4], 19 µM (active); in [8] it was 16.9 µM (active); in assay [7] it was 16.9 µM (active).
For the compound `C(=C\c1ccccc1)/c1ccccc1`, the Potency result in [1], in [2], in [3], in assay [4], in assay [8] and in [10] was “inactive” each time. The Potency result in assay [6] and in [7] was “inactive” in each case.
Turning to `Nc1nc2ccc([N+](=O)[O-])cc2s1`, the Potency result in assay [9], in [4], in assay [10] and in assay [5] was “inactive” in each case. Besides, the values for the Potency in [2] and in [7] were 43.6 µM (active) and 49 µM (active), respectively.
